High-throughput results deposited in PubChem BioAssay by University of Kansas High Throughput Screening Laboratory.
A selection: hits, their analogues and other compounds. The true share with any hit is near 3.5%.
mHTT CaM bind: disrupts binding of mutant huntingtin to calmodulin. P42858. inhibition, % at 15 µM. AlphaScreen His-mHTT/GST-CaM binding, luminescence. hit rate 3.6% among 190,000. AID 1671202;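 further: 0% = both proteins with DMSO and 100% = one protein alone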
Target sequence (P42858 whole entry, looked up, stated change not applied): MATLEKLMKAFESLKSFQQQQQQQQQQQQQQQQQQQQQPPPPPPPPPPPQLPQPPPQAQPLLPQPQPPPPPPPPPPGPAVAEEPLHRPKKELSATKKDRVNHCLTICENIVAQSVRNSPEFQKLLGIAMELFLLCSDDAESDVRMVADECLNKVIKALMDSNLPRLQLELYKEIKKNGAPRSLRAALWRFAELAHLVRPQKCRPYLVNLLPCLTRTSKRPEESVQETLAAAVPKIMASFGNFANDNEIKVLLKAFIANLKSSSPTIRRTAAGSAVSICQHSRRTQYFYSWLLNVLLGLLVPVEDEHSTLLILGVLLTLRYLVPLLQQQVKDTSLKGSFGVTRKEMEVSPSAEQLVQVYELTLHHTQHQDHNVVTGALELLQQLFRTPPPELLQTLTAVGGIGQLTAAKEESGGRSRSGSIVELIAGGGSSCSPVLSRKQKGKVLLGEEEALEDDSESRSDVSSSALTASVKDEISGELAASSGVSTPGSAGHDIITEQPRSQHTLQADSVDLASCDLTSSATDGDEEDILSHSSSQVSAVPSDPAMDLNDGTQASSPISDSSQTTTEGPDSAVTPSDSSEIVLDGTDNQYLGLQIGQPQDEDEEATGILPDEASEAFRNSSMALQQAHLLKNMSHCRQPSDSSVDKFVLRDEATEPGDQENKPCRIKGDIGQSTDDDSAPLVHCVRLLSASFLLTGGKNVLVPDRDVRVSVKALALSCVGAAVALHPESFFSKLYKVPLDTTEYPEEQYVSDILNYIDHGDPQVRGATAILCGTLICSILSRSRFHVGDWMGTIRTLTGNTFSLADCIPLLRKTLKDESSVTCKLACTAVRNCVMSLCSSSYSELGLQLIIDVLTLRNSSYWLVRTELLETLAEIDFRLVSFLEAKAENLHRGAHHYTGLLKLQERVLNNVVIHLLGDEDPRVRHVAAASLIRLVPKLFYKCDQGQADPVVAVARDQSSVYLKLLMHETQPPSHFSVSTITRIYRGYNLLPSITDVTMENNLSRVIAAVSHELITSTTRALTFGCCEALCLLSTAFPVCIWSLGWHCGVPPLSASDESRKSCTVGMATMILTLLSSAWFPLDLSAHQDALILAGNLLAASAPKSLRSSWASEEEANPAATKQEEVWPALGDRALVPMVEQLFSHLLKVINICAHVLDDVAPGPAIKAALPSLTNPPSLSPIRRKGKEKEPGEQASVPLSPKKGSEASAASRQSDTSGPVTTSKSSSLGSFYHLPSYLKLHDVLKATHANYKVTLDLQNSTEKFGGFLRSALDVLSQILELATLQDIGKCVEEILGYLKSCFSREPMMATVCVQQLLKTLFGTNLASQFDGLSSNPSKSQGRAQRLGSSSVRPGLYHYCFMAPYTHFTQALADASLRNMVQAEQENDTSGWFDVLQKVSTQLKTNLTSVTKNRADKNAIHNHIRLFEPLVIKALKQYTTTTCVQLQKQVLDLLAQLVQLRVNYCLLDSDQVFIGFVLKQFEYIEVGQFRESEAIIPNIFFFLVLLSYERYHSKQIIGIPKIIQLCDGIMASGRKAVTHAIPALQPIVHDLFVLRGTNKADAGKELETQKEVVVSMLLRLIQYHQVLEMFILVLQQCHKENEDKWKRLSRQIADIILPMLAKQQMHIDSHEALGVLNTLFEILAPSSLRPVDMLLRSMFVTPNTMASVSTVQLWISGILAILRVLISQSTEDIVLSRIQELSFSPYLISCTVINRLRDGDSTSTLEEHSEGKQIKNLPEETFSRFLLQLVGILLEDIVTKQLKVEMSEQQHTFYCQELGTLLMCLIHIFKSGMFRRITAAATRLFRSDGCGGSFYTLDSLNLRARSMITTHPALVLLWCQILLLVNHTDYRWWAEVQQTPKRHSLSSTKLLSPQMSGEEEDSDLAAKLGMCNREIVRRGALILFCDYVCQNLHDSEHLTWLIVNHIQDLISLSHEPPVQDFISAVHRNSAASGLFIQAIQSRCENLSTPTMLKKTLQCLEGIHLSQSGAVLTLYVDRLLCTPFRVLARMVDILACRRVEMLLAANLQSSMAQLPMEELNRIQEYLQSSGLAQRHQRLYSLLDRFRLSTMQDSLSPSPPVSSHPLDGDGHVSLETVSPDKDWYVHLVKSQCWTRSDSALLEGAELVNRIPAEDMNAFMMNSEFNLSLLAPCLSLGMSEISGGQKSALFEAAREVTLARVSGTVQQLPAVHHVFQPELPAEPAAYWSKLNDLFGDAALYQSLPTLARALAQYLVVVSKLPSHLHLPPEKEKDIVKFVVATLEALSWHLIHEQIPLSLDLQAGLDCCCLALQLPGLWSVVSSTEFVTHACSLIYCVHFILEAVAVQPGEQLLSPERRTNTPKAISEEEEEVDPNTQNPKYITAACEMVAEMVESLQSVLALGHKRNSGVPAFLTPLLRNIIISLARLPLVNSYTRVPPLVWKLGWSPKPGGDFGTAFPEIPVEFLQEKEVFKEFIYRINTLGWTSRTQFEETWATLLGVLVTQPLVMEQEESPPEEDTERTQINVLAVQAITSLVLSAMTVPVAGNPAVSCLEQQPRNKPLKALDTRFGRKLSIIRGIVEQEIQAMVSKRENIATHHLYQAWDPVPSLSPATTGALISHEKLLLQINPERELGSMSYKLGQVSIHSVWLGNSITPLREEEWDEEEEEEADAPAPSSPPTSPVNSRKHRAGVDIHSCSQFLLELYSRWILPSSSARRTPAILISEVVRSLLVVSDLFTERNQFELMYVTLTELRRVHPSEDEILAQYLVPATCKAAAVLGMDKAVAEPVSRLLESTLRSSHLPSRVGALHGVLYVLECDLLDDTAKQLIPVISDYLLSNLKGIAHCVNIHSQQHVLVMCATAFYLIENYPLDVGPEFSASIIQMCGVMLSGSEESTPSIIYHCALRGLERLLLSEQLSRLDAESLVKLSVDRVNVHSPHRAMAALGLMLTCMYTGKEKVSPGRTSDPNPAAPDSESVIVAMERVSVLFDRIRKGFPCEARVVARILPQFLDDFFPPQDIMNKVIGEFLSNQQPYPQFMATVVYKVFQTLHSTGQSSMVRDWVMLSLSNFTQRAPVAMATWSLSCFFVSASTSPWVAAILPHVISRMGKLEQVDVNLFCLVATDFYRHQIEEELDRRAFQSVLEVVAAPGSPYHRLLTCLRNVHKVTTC
Pf apPOL block: Pf-apPOL DNA polymerase inhibition. Recombinant Pf-apPOL, molecular beacon fluorescence, 1.5 h. inhibition, % at 10 µM. hit rate 0.25% among 210,000. AID 1794808
The depositor's hits bear a star. No stated cut-off is given here; in the data, active means inhibition above about 50%; inactive means the rest.

For O=[N+]([O-])C(=C1SCCS1)C(=C(Cl)Cl)N1CCCCC1 the results were mHTT CaM bind 70.0* and Pf apPOL block 3.1.
For N#CC1=C(N)C(C#N)(C#N)C(c2cccc([N+](=O)[O-])c2)C2CCCC=C12 (stereo not given) the results were mHTT CaM bind 53.0* and Pf apPOL block 6.9.
`O=C1c2ccccc2C(=O)c2c1oc1c3c(ccc21)OCN(CCCn1ccnc1)C3` gave mHTT CaM bind 100.0* and Pf apPOL block 6.2.
For O=C(Cc1ccccc1F)Nc1cc(-c2ccccn2)no1 the results were mHTT CaM bind -4.7 and Pf apPOL block -2.8.
Screening CC(=O)OCc1cc(C=NN(C(C)=O)c2ccccc2)nn1-c1ccccc1 returned Pf apPOL block 0.0.
Screening CC1CC(C)CN(c2nc3c(c(=O)[nH]c(=O)n3C)n2CCSc2ncccn2)C1 (stereo not given) returned mHTT CaM bind -3.0 and Pf apPOL block -3.2.
Screening CC(CCc1ccccc1)NC(=O)C1CCCN(S(=O)(=O)N2CCCCCC2)C1 (stereo not given) returned mHTT CaM bind 3.0 and Pf apPOL block -6.9.
`O=C(Cc1ccc(Cl)cc1)Nc1cccc(-c2nc3ncccc3o2)c1` gave mHTT CaM bind -1.0 and Pf apPOL block -11.7.
For CCO/C=C1\c2cc([N+](=O)[O-])ccc2-c2c1cc([N+](=O)[O-])cc2[N+](=O)[O-] the results were mHTT CaM bind 74.0* and Pf apPOL block -5.4.
`Cc1cccc(N2CCN(C(=O)c3cn4c(n3)COCC4)CC2)c1C` gave mHTT CaM bind 5.3 and Pf apPOL block -0.4.
For CCN(Cc1ccccc1)C(=O)CN(C)S(=O)(=O)c1ccc2[nH]c3c(c2c1)CCCC3 the results were mHTT CaM bind 64.7* and Pf apPOL block -2.8.
Screening COc1ccc(N2CCN(C(C)C(=O)N3CCOCC3)CC2)cc1 (stereo not given) returned mHTT CaM bind -0.7 and Pf apPOL block -2.2.
`COc1ccc(S(=O)(=O)NCCSC(C)(C)C)cc1OC` gave mHTT CaM bind -4.7 and Pf apPOL block 6.3.
`CSc1sc(C(=O)NC(C)C)c(-c2cccs2)c1C#N` gave Pf apPOL block -18.4.
For FC(F)(F)c1cccc(CN2CC(c3nc(Cc4ccccc4)no3)C2)c1 the results were mHTT CaM bind 61.5* and Pf apPOL block -4.1.
`Cc1ccc(NS(=O)(=O)c2ccccc2[N+](=O)[O-])cc1C` gave mHTT CaM bind 12.0 and Pf apPOL block 50.7*.
Screening COc1ccc(-c2nnc(C)c(NC3CCCC3)n2)cc1 returned mHTT CaM bind 52.3* and Pf apPOL block -11.9.
Screening Cc1ccc(N2CCC(NC(=O)c3ccc4c(c3)OCO4)C2=O)cc1C (stereo not given) returned mHTT CaM bind -3.4 and Pf apPOL block 0.0.
Screening COc1ccc(CCC(=O)N2CCn3c(C)nnc3C2)cc1 returned mHTT CaM bind -6.6 and Pf apPOL block 0.2.
`COc1ccc(C(O)=C2C(=O)C(=O)N(c3nnc(C)s3)C2c2ccc(Cl)c(Cl)c2)cc1` (stereo not given) gave mHTT CaM bind 99.5* and Pf apPOL block 1.2.
Screening Cc1ccc(S(=O)(=O)Nc2ccc(C)cn2)cc1 returned mHTT CaM bind 0.3 and Pf apPOL block 1.8.
Screening Cc1cccc(CNC(=O)c2nn(C)c3c2CN(C(=O)c2cccc(F)c2)CC3)c1 returned mHTT CaM bind 70.6* and Pf apPOL block -6.1.
O=C(Nc1c2c(nn1-c1cccc(Cl)c1)CSC2)c1ccc(Br)o1 was read as mHTT CaM bind 10.0 and Pf apPOL block -3.7.
COCCn1c(C2CCN(C(=O)c3ccc(C)c(F)c3)C2)nc2cccnc21 (stereo not given) was read as mHTT CaM bind -2.2 and Pf apPOL block -6.2.
For COc1ccc(/C=C/C(=O)Nc2cc(C)c3c(=O)oc4ccccc4c3n2)cc1OC the results were mHTT CaM bind 3.0 and Pf apPOL block -1.1.
CCOc1ccc2oc(-c3ccccc3)c(C(=O)N3CCCCC3)c2c1 was read as mHTT CaM bind 1.0 and Pf apPOL block -1.0.
For Cc1ccc(NC(=O)c2cc(Cl)c(Cl)cc2C(=O)O)cc1C the results were mHTT CaM bind 1.0 and Pf apPOL block -3.0.
Cc1ccc(-c2nc3ccccc3s2)cc1NC(=O)c1ncn[nH]1 was read as mHTT CaM bind 98.0* and Pf apPOL block -4.2.
For O=C(c1ccc(F)cc1Cl)N1CCc2c(nc3cc[nH]n3c2=O)C1 the results were mHTT CaM bind 3.5 and Pf apPOL block 2.7.
For CN(C)CCCN(C(=O)C1=COCCO1)c1nc2ccc(Br)cc2s1 the results were mHTT CaM bind 22.6 and Pf apPOL block -15.7.
For Cc1ccc(C2CCCN2C(=O)Nc2ccc3c(c2)OCCO3)cc1 (stereo not given) the results were mHTT CaM bind 6.4 and Pf apPOL block -2.8.
For O=C1N(Cc2ccccc2F)c2ccccc2C12OCCCO2 the results were mHTT CaM bind -28.0 and Pf apPOL block -6.9.
COc1ccc(CN2CCc3nc(Nc4ccccc4OC)ncc3C2)c(OC)c1 was read as mHTT CaM bind 44.3 and Pf apPOL block -0.6.
Screening COc1ccc(CC(=O)Nc2nnc(-c3ccsc3)o2)cc1OC returned mHTT CaM bind 48.6 and Pf apPOL block -5.3.
Screening CC(C)(C)C1CC=C2C(C#N)=C(N)C(C#N)(C#N)C(c3c[nH]c4ccccc34)C2C1 (stereo not given) returned mHTT CaM bind 98.0* and Pf apPOL block 23.8.
CC(C)NC(=O)C1CCN(c2ncccc2-c2nc(-c3cccc(Cl)c3)no2)CC1 was read as mHTT CaM bind -8.5 and Pf apPOL block -2.9.
Screening CCCC(=O)N1CCC(O)(c2ccccc2)C(N2CCCC2)C1 (stereo not given) returned mHTT CaM bind 5.9 and Pf apPOL block -11.2.
Screening O=C(Nc1cccc(NC(=O)c2ccncc2)c1)c1ccncc1 returned mHTT CaM bind 0.1 and Pf apPOL block 99.3*.
Screening O=C1CCC(=O)N1c1nc2n(n1)C(c1ccccc1)C=C(c1ccc(Cl)cc1)N2 (stereo not given) returned mHTT CaM bind 77.0* and Pf apPOL block 9.5.
CS(=O)(=O)N(CC(=O)NCc1ccco1)c1ccc(I)cc1 was read as mHTT CaM bind -2.9 and Pf apPOL block 8.3.
`c1ccc(Cn2cnnc2C2CCCN(Cc3ccncc3)C2)cc1` (stereo not given) gave mHTT CaM bind -3.6 and Pf apPOL block -5.3.
`CNC(=O)c1cc2c(=O)n3cc(C)ccc3nc2n(Cc2ccco2)c1=N` gave mHTT CaM bind 0.0 and Pf apPOL block 14.8.
For CCC(=O)N1CCCN(C2=NS(=O)(=O)C(c3ccc(F)cc3)=C2C)CC1 the results were mHTT CaM bind -7.2 and Pf apPOL block -6.4.
`NC1=NC(=O)/C(=C/c2ccc(-c3ccccc3[N+](=O)[O-])o2)S1` gave mHTT CaM bind 59.0* and Pf apPOL block -11.8.
Screening CC(C)C(=O)N1CCN(C(C(=O)NC2CCCc3ccccc32)C2CCCC2)CC1 (stereo not given) returned mHTT CaM bind 0.8 and Pf apPOL block -0.9.
For N#CC1=C(S)NC(=O)C([n+]2ccccc2)C1c1ccc(F)c(Br)c1 (stereo not given) the results were mHTT CaM bind 33.0 and Pf apPOL block -1.0.
